# MEKK3 PB1 HTS – modulators (inhibitors or enhancers) of MEK5 binding to human MEKK3 PB1 domain | Q99759 | bead-based flow cytometry, Alexa488-MEK5 binding to MEKK3; actives lie on both sides; 0 = blocked by unlabeled MEK5, 100 = vehicle | binding response (% of control), % at 10 µM | hit rate 1.4% among 290,000 | AID 1529;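 active = binding response more than 3 SD above or below the average of its plate-row segment, actives on both sides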;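 also: Alexa488 bead fluorescence after subtracting the streptavidin-only scavenger bead signal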
# MEKK2 mut-MEK5 – signal of MEK5 binding to mutant human MEKK2 PB1 domain. hit rate 0.35% among 290,000. bead flow cytometry, Alexa488-MEK5 binding to MEKK2 mutant. percent response, % at 10 µM; in the data active = percent response above about 24%, passing the limit was not always enough
# VLA-4 inh – inhibition in a human VLA-4 binding assay | P13612 | inhibition, % (about 7 µM as worked out from the volumes in the protocol) | hit rate 0.2% among 330,000 | VLA-4 expressing cells, ligand binding flow cytometry; in the data active = inhibition above about 50%
# MEKK2wt PB1 HTS – raises or lowers MEK5 binding to wildtype human MEKK2 PB1 domain. binding response (% of control), % at 10 µM. bead flow cytometry, Alexa488-MEK5 binding to MEKK2 WT; actives lie on both sides. hit rate 1.1% among 290,000. Q9Y2U5; in the data active = binding response below about 67% or above about 130%
# Numbers without * were called inactive; i = inactive; · = no result shown; ! = a repeat was not active; [ ] = dose if it differs, or a comment. An excerpt weighted towards active compounds, which were near 2.2% of everything screened.
SMILES,MEKK3 PB1 HTS,MEKK2 mut-MEK5,VLA-4 inh,MEKK2wt PB1 HTS
O=C(CCCCl)NC(=S)Nc1ccc(N2CCOCC2)cc1,90,-7,1,88
Cc1ccc2oc(=O)c3cc(C(=O)NCCCN4CC(C)CC(C)C4)sc3c2c1 (configuration not stated),101,13,30,142*
Cc1ccc(C(=O)N2CCSC2=S)cc1,105,4,2,-10*
Cc1ccc2c(c1)c(C)c(C)n2CC(O)CN1CCOCC1 (configuration not stated),93,6,-27,-5.0*[inhibitor]
Cc1cc(CNC(=O)COc2ccc(F)cc2Cl)cc(C)c1O,96,-3,0,96
CN(C)c1cccc(C(=O)NNC(=O)/C=C/c2cccs2)c1,·,·,10,·
COC(=O)c1sc2cc([N+](=O)[O-])cc(SCC(C)C)c2c1N,99,7,i,9.0*
COc1cccc2c1C(=O)c1c(O)c3c(c(O)c1C2=O)C[C@@](O)(C(=O)CO)C[C@@H]3O[C@H]1C[C@H](N)[C@H](O)[C@H](C)O1,47*![inhibitor],-9,-173,50*![inhibitor]
CCOc1ccc2cc(C3CC(c4ccco4)=NN3S(C)(=O)=O)c(Cl)nc2c1 (configuration not stated),100,1,22,91
CC(C)(C)[C@H]1COC(=O)CCCC/C=C\C[C@H](CC(=O)N(CCO)Cc2ccccc2)C(=O)N1,·,·,-18,·
CSc1ncccc1C(=O)NC(C)C1CC2CCC1C2 (configuration not stated),94,-5,25,93
Cc1cccc2c1-c1sc(C(=O)NCCCN3CCC(C)CC3)cc1CO2,107,29*,25,186*
CN(C)CCCN(C(=O)c1ccc(C(=O)c2ccccc2)cc1)c1nc2cc3c(cc2s1)OCO3,109,38*,-7,170*
CN(C)c1ccc(/C=C2\CCC/C(=C\c3ccccc3)C2=O)cc1,121,21,i,15*
O=S(=O)(Cc1ccccc1)N1CCc2ccccc21,90,74*,i,·
Cc1ccc(/C=C2/SC(=S)N(C3CCCCC3)C2=O)o1,86,-22,-36,56*[inhibitor]
CC(C)(C)c1nc(-c2ccccc2)nc2c1OCCC2,·,·,-3,·
CC(=O)Oc1ccc(C(=O)Nc2cccc3c2CCCC3)cc1,103,4,-1,103
O=Cc1cccc2ccc3cccc(C(=O)O)c3c12,·,·,12,·
O=C(O)CCC(=O)NNc1ncnc2ccccc12,100,5,50*,101
Cn1c(=O)c2c(ncn2CC(N)=O)n(C)c1=O,110,14,2,115
O=C(c1ccccc1)N1CCSC1=S,103,-3,-1,97
O=C(O)c1cccc(S(=O)(=O)N(Cc2ccccc2)c2cccc(C(F)(F)F)c2)c1,105,6,5,107
Cc1[nH]c2ccccc2c1SCC(=O)O,87,-2,-7,96
COc1ccc(NC(=O)CSc2nc3c(sc4ccccc43)c(=O)n2CCCN2CCCC2)cc1,105,39*,5,176*
SMILES,MEKK3 PB1 HTS,MEKK2 mut-MEK5,VLA-4 inh,MEKK2wt PB1 HTS
Cc1cc(-c2csc(NCc3ccccc3)n2)c(C)n1C,84,1,·,-10*
Cc1ccc(Cc2c(C)nc3nc(SCC(=O)NCCCN4CCCCCC4)nn3c2C)cc1,103,37*,-2,234*
Cc1ccn2c(C=O)c(-c3ccc(F)cc3)c(C=O)c2c1,93,13,-14,-3.0*
CN(C)[C@@H]1C(=O)C(C(=O)NCN2CCCC2)=C(O)[C@@]2(O)C(=O)C3=C(O)c4c(O)cccc4[C@@](C)(O)C3CC12 (some centres not stated),63,-11,·,26*[inhibitor]
O=C(CCNC(=O)c1ccccc1Cl)Nc1nccs1,100,-1,3,101
Cc1ccc(OCC(=O)Nc2c3c(nn2C(C)(C)C)CS(=O)(=O)C3)cc1,102,4,-2,102
COc1ccccc1NS(=O)(=O)c1cc([N+](=O)[O-])ccc1N/N=C/c1c[nH]c2ccccc12,103,14,i,-1.0*
Cn1c(SCC(=O)Nc2ccc(C(=O)O)cc2)nc2scc(-c3ccccc3Cl)c2c1=O,·,·,2,·
O=C(NCCCN1CCCC1)C1CCN(C(=O)c2cc3sccc3n2Cc2ccc(F)cc2)CC1,109,28*,10,168*
O=C1CC(c2ccsc2)Sc2ccccc2N1 (configuration not stated),58,-24,-7,69
O=C(Nc1ccc(C2=NCCN2)cc1)c1ccc(C(=O)Nc2ccc(C3=NCCN3)cc2)c(Cl)c1,72*[inhibitor],31*,3,149*
CCCCC(=O)Nc1ccc2c(c1)nc(CCN1CCN(C)CC1)n2C,99,-5,3,100
C=CCNc1nc(N2CCCCC2)c(C#N)c2c1CN(Cc1ccccc1)CC2,105,14,-2,130
COc1ccc(-c2nnc(SCC(=O)NC3CC3)o2)cc1,·,·,13,·
Cc1ccc(C)c(OCc2cc(C(=O)NC3CCN(Cc4ccccc4)CC3)no2)c1,106,11,16,135*
CC1CCN(CCCNC(=O)c2cc3c(s2)-c2ccccc2OC3)CC1,104,11,6,134*
COc1ccc(CN2CCNC(=O)C2CC(=O)NC2CCCCCCC2)cc1C (configuration not stated),108,28*,-1,128
O=C(N/N=C/c1cc2c(cc1Br)OCO2)c1c[nH]c2ccccc12,102,2,50*,98
CN1CCN(C(=O)c2ccc3c(c2)N(C)C(=O)/C(=C/c2cccc(Cl)c2)S3)CC1,104,17,13,137*
Cc1cccc(NC(=O)C2CCN(S(C)(=O)=O)CC2)c1C,104,1,8,101
CC(C)(/C=N/NC(=O)CSCc1ccc(Cl)cc1)CCC#N,94,-6,4,89
CCOc1cccc2cc(C(=O)N3CCc4ccccc43)c(=O)oc12,100,8,-242,5.0*
CCOCCCNc1nc2c(C)cccn2c(=O)c1/C=C1\SC(=S)N(C(C)CC)C1=O (configuration not stated),28*[inhibitor],127*,i,·
Cc1ccc2[nH]c3c(N4CCc5ccccc5C4)ncnc3c2c1,95,15,-15,139
Cc1ccc2c(c1)C=CC(C)(C)S2=O (configuration not stated),130*,2,7,101
CNc1nn(-c2cccc(Cl)c2)nc1N,104,8,-52,-1.0*
CCNc1nc(-c2cc(C)n(Cc3ccco3)c2C)cs1,79,-29,-26,-21*
COc1ccc(-c2[nH]n(-c3ccc([N+](=O)[O-])cc3)c(=O)c2C=NCCN2CCNCC2)cc1,101,0,15,113
O=C1OC(c2cccs2)=N/C1=C\c1ccc(-c2ccccc2Cl)o1,105,82*,·,62*
